# From PubChem BioAssay
# Shown are actives, neighbours in structure and some others; about 12% of the full set was active somewhere.
# Sfp PPTase inh: Sfp phosphopantetheinyl transferase inhibition. 310,000 tested, 3.5% active. Q9F4F7. Biochemical Sfp PPTase activity, qHTS. AID 1490. Potency, µM, for inactives: largest response in the series, negative = inhibition, usual class: inhibitors;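 further: the enzyme is Sfp with the accession as filed and its product quenches rhodamine fluorescence; 0% = enzyme reaction without inhibitor and -100% = no enzyme wells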
#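 Fluorescence-quenching assay: 15 nM Sfp-PPTase preincubated 15 min at room temperature with compound, then 5 uM rhodamine-CoA and 12.5 uM BHQ-2-labelled YbbR peptide added. Fluorescence (ex 525/em 598 nm) read at start and after 30 min; difference gives rate.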
# JMJD2A Tudor inh: inhibitors of human JMJD2A Tudor domain; O75164; AlphaScreen JMJD2A-Tudor / H3K4me3 peptide binding; Potency, µM (doses to about 114 µM), inactives show at the top dose activity change, negative = inhibition, usual class: inhibitors; 390,000 tested, 4.4% active; further: on the % scale 0 is the no-effect control and ±100 the full control effect; nearly all actives have a fitted effect of over 50% in size
# BAZ2B inh: BAZ2B (human) inhibition; Q9UIF8; AID 504333; AlphaScreen BAZ2B-H3K14Ac peptide displacement; Potency, µM (titrated, usually from 114 µM), for inactives: at the top dose activity change, negative = inhibition, hits mostly inhibitors; 360,000 tested, 4.4% active; further: on the % scale 0 is the no-effect control and ±100 the full control effect; nearly all actives have a fitted effect of over 60% in size
#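 AlphaScreen displacement of biotin-H3(5-23)K14Ac peptide (50 nM final) from BAZ2B (50 nM final) in PBS pH 7.4, 0.01% Tween-20; complex preformed 30 min RT, then compounds (top 110 uM) 30 min RT, beads 20 min dark.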
# G9a inh: inhibitors of human histone lysine methyltransferase G9a. G9a H3K9 monomethylation, AlphaScreen, 2 h. Potency, µM (titrated, usually from 102 µM), inactives show at the top dose activity, negative = inhibition, actives largely listed as inhibitors. 350,000 tested, 8.8% active; further: on the % scale 0 is the no-effect control and ±100 the full control effect; nearly all actives have a fitted effect of over 75% in size
#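 Enzyme 20 nM + cpd, 15 min RT; add b-H3K9 pep 500 nM / SAM 20 uM; 2 h RT; anti-H3K9me1 Ab 0.5 ug/mL + SA donor / anti-rabbit acceptor beads 20 ug/mL each, 10 min; AlphaScreen read.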
# L3MBTL1 inh: blocks human L3MBTL1. Q9Y468. AlphaScreen L3MBTL1–H3K9me1 peptide binding. Potency, µM (top dose mostly 57.1 µM), for inactives: at the top dose activity, negative = inhibition, hits mostly inhibitors. 230,000 tested, 0.66% active. AID 485360; further: on the % scale 0 is the no-effect control and ±100 the full control effect; nearly all actives have a fitted effect of over 60% in size
#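 L3MBTL1 50 nM + b-AHA-H3(1-15)K9me1 75 nM, 30 min RT; compound added, 30 min RT; streptavidin donor/Ni-chelate acceptor beads 10 ug/mL each final, 30 min RT dark; AlphaScreen read.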
# HP1b chromo inh: inhibitors of HP1-beta chromodomain binding to methylated histone tails; P83916; AlphaScreen HP1-beta / biotin-H3K9me3 peptide binding; Potency, µM (highest dose often 114 µM), without a hit: top-dose activity change, negative = inhibition, hits mostly inhibitors; 390,000 tested, 0.56% active; AID 540317; further: nearly all actives have a fitted effect of over 70% in size
#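 Compound inhibition of the preformed complex between 50 nM HP1-beta and 50 nM biotinylated H3K9me3 peptide was read by AlphaScreen. Buffer was PBS pH 7.4 with 0.01% Tween-20. Incubations ran 30 min at room temperature, with 10 ug/mL donor/acceptor beads.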
# * = called active by the depositor; ? = inconclusive; . = not tested or not shown; [ ] = another dose, or the depositor's remark. The call rests on the fitted dose curve; in most records, active means well fitted curve in the direction sought with a large enough effect; inconclusive means small, poorly fitted or top-dose-only effect, or another doubt; inactive means no such curve, though single readings can be large; an effect the other way counts as inactive or inconclusive. Potency means the concentration at half of the fitted maximal effect.
SMILES,Sfp PPTase inh,JMJD2A Tudor inh,BAZ2B inh,G9a inh,L3MBTL1 inh,HP1b chromo inh
O=c1[nH]c(=S)n(-c2ccccc2)c(O)c1/C=N/N1CCCCC1c1cccnc1 (configuration not stated),50.1µM*,-11.2%,?,8.91µM*,.,39.6%
Cn1nc(-c2ccc(C(=O)Nc3ccc(OC(F)(F)F)cc3)cc2)c2ccccc2c1=O,.,0.0%,2.4%,-4.7%[59 µM],.,45.5%
O=C(c1ccc2c(c1)N(Cc1c(F)cccc1Cl)C(=O)c1ccccc1S2)N1CCC2(CC1)OCCO2,.,?,.,-11.2%[59 µM],.,-5.6%
COc1ccc(OCC(=O)N2CCN(Cc3ccc4c(c3)OCO4)CC2)cc1,25.7%,-6.3%,-9.1%,4.8%,-2.0%,12.9%
CS(=O)(=O)N1CCC2(CCCN(Cc3ccncc3)C2)CC1,2.4%,.,.,9.3%[12.7 µM],.,.
O=C1Nc2ccccc2Sc2ccccc21,-2.1%,-8.8%,-12.0%,19.9%,?,37.4%
Cc1ccc(-c2nc(CS(=O)CC(=O)NC3CCCC(C)C3C)c(C)o2)cc1 (configuration not stated),12.6%,-21.1%,-19.4%,35.5µM*,.,28.5%
CC(=O)c1c(O)n(-c2cccc(Cl)c2)c(=O)[nH]c1=O (tested in a mixture with another compound),-6.5%,-18.3%,-29.2%,50.1µM*,-18.1%,16.0%
COc1ccc2c(c1)CCc1c(C(=O)Nc3c(C)nn(Cc4ccccc4C)c3C)noc1-2,.,-22.5%,-12.9%,?,.,9.3%
COc1cc(CNCCc2ccc3c(c2)OCO3)ccc1O,5.2%,-15.0%,2.1%,0.1%[0.501 µM],-10.8%[2.29 µM],37.2%
CCN(CC)c1ccc(/C=C2\C(=O)NC(=S)N(C)C2=O)o1,-10.3%,-26.4%,?,12.0%[12.7 µM],-8.7%,-8.2%
COc1ccccc1CCNCc1cc2c(cc1[N+](=O)[O-])OCO2,-16.5%,3.55µM*,50.1µM*,25.1µM*,-0.6%,-54.7%
CN1CCC2(CC1)N=C(c1ccc(F)cc1)C(=S)N2,79.4µM*,31.6µM*,-1.3%,25.1µM*,.,?
CN1CCN(c2ccc([N+](=O)[O-])c(N3CCCCC3)c2)CC1,1.9%,-33.3%,?,56.2µM*,-21.6%,26.3%
CCC1(c2ccccc2)C(=O)NC(=O)N(C(=O)c2ccccc2)C1=O (configuration not stated),-6.7%,.,.,-1.2%[12.7 µM],.,.
Cc1ccc(OCCOc2cccc(C=C3C(=O)NC(=O)NC3=O)c2)cc1,63.1µM*,?,?,?,.,15.0%
COC(=O)C(N)CCCN=C(N)N[N+](=O)[O-] (configuration not stated),.,.,.,11.4%[12.7 µM],.,.
Fc1ccccc1CNCCc1ccc2c(c1)OCO2,9.1%,70.8µM*,-34.2%,39.8µM*,3.9%,-32.9%
CCOC(=O)c1ccc(N2C(=O)c3n[nH]c(-c4cccs4)c3C2c2ccc(C(C)(C)C)cc2)cc1 (configuration not stated),.,?,.,?,.,-3.5%
CCC(Oc1ccc(Cl)cc1)C(=O)OC1CC2CCC(C1)N2C (configuration not stated),5.1%,.,.,13.4%[59 µM],.,.
O=C1CC(=O)N(c2cccc(C(F)(F)F)c2)C(=O)N1,-20.5%,-12.4%,3.1%,21.3%,.,14.9%
Cc1occc1C(=O)Nc1ccccc1,4.6%,.,.,.,.,.
COc1ccc(N2C(=O)/C(=C/c3ccc(N(C)C)o3)C(=O)NC2=S)cc1,-22.4%,-6.4%,?,44.7µM*,.,30.2%
Cc1ccc(N2C(=O)NC(=O)/C(=C\c3ccsc3)C2=O)cc1C,50.1µM*,.,5.1%,?,10.7%,.
CCOc1ccc(S(=O)(=O)O)c2cccnc12,70.8µM*,.,.,6.1%[12.7 µM],.,.
SMILES,Sfp PPTase inh,JMJD2A Tudor inh,BAZ2B inh,G9a inh,L3MBTL1 inh,HP1b chromo inh
CCN1CCN(C(=O)Cc2coc3ccc4ccccc4c23)CC1,6.1%,-21.7%,-26.1%,50.1µM*,.,-0.9%
CCCC(C)(COC(N)=O)COC(=O)NC1CC1 (configuration not stated),21.1%,.,.,-42.5%[12.7 µM],.,.
Cc1[nH]nc2ccc(-c3cncc(OC[C@@H](N)Cc4c[nH]c5ccccc45)c3)cc12,.,35.5µM*,.,.,.,-35.8%
N#CC(C#N)=NNc1ccc([N+](=O)[O-])cc1,8.6%,?,39.8µM*,31.6µM*,.,?
CN1C2CC(=O)CC1C(O)C2 (configuration not stated),15.0%,.,.,.,.,.
COc1ccc(C2NCc3ccccc3-n3cccc32)cc1 (configuration not stated),-6.4%,?,?,70.8µM*,.,-15.2%
Cc1cc(C(C#N)c2ccc(Cl)cc2)c(Cl)cc1NC(=O)c1cc(I)cc(I)c1O (configuration not stated),?,50.1µM*,44.7µM*,14.1µM*,?,-13.2%
O=C1NC(=O)C(=Cc2ccc3ccccc3c2)C(=O)N1,39.8µM*,-19.0%,-1.9%,-40.1%[12.7 µM],-2.6%,37.1%
CCC(C)N1C(=O)NC(=O)C2(Cc3c(ccc4ccccc34)N(C)C2)C1=O (configuration not stated),-4.5%,-23.6%,?,1.78µM*,-18.8%,-37.0%
Oc1ccc(/C=N/NP(=S)(c2ccccc2)c2ccccc2)cc1O,-11.1%,?,?,?,.,?
O=C(c1csnn1)N1CCC[C@@]2(CCN(Cc3ccncc3)C2)C1,-4.5%,.,.,-2.6%[12.7 µM],.,.
COc1cc(C2NCc3ccccc3-n3cccc32)ccc1O (configuration not stated),-1.2%,-27.6%,-31.9%,-14.3%[59 µM],-8.7%,-3.0%
Cc1cc(OCC(=O)N2CCCN(C)CC2)ccc1Cl,0.6%,-9.7%,1.6%,4.1%,.,25.2%
